# In PubChem BioAssay (Tox21):
# Inconclusive results are not listed. A call without a number means that no potency is given here. Activity calls are given as the source filed them. Unless noted, calls follow the shape of the dose curve; as a rule, active = well fitted curve in the direction sought with a large enough effect in the repeat runs; inconclusive = weak or mixed curves; inactive = no such curve, though single readings can be large; an effect the other way counts as inactive or inconclusive.
# Tests used:
# [1] = qHTS assay for small molecule agonists of the p53 signaling pathway (AID 651631; calls by dose curve; also: nearly all actives have a fitted effect of over 15% in size; also: potency is read from the fitted curve at half-maximal effect); details: HCT-116 p53RE-bla reporter, beta-lactamase FRET ratio, 16 h; series mostly up to 73.3 µM
# Method in brief: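 Fluorescence intensity from cleaved LiveBLAzer B/G substrate (2 h, room temperature) served as the signal. Beforehand, HCT-116 reporter cells bearing p53 response elements were treated 16 h at 37 °C with DMSO-dissolved compounds.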
# [2] = qHTS assay for small molecules that induce genotoxicity in human embryonic kidney cells expressing luciferase-tagged ATAD5 (AID 651632); details: HEK293T ATAD5-luciferase induction, 16 h; series mostly up to 83.3 µM; also: nearly all actives have a fitted effect of over 15% in size; also: potency is read from the fitted curve at half-maximal effect
# Method in brief: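 Genotoxicity read-out via ATAD5-luciferase: HEK293T cells, 16 hr compound incubation at 37C, Amplite detection.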
# [3] = qHTS assay for small molecule agonists of the p53 signaling pathway - cell viability (AID 651633; calls by dose curve; also: nearly all actives have a fitted effect of over 30% in size); details: p53RE-bla HCT-116 viability, ATP luminescence, 16 h; series mostly up to 83.3 µM
# Method in brief: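 Viability counter-read: CellTiter-Glo luminescence (30 min, room temperature) in the same p53RE-bla plates. These plates had been exposed to compounds for 16 h at 37 C.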
# [4] = qHTS assay for small molecules that induce genotoxicity in human embryonic kidney cells expressing luciferase-tagged ATAD5 - cell viability (AID 651634; calls by dose curve; also: nearly all actives have a fitted effect of over 25% in size); details: HEK293T ATAD5-luc cells viability, CellTiter-Fluor, 15.5 h; series mostly up to 83.3 µM
# Method in brief: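 Live-cell protease activity (CellTiter-Fluor, fluorescence) indicates viability. HEK293T cells with luciferase-tagged ATAD5; 15.5 hr compound treatment at 37C.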
# [5] = qHTS assay for small molecule disruptors of the mitochondrial membrane potential - cell viability (AID 720634; calls by dose curve; also: nearly all actives have a fitted effect of over 20% in size; also: potency is read from the fitted curve at half-maximal effect); details: HepG2 viability, ATP luminescence (CellTiter-Glo), 1 h; series mostly up to 83.2 µM
# Method in brief: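 Human hepatoma HepG2 cells were treated for 1 hr with test chemicals, then given m-MPI dye and CellTiter-Glo. Cell viability reflects luminescence proportional to cellular ATP.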
# [6] = qHTS assay to test for compound auto fluorescence at 535 nm (green) in HepG2 cells (AID 720675); details: green autofluorescence 485/535 nm, 1 h; series mostly up to 46 µM
# [7] = qHTS assay to test for compound auto fluorescence at 460 nm (blue) in HEK293 cells (AID 720678); details: blue autofluorescence 405/460 nm; series mostly up to 46 µM
# Method in brief: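 Intrinsic compound fluorescence is recorded in live HEK293 cultures after overnight incubation at 37C, 5% CO2, using excitation 405 nm and emission 460 nm. Values are referenced to triamterene.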
# [8] = qHTS assay to test for compound auto fluorescence at 535 nm (green) in HEK293 cells (AID 720680); details: green autofluorescence 485/535 nm; series mostly up to 46 µM
# [9] = qHTS assay to test for compound auto fluorescence at 460 nm (blue) in HEK293 cell free culture (AID 720681); details: cell-free medium, autofluorescence 405/460 nm (blue); series mostly up to 46 µM
# Method in brief: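 Blue fluorescence (Ex 405/Em 460 nm, triamterene-equivalent) was read immediately after pin transfer of compound or DMSO into medium (DMEM, 10% FBS) without cells.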
# [10] = qHTS assay to test for compound auto fluorescence at 535 nm (green) in HEK293 cell free culture (AID 720682); details: cell-free medium, green autofluorescence 485/535 nm; series mostly up to 46 µM
# Method in brief: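 Intrinsic compound fluorescence is measured in culture medium containing 10% FBS, with excitation at 485 nm and detection at 535 nm, referenced to fluorescein.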
# [11] = qHTS assay to test for compound auto fluorescence at 590 nm (red) in HepG2 cell free culture (AID 720684); details: cell-free medium autofluorescence, red 540/590 nm; series mostly up to 46 µM
# Method in brief: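 Plate contents were MEM with 10% FBS plus test compound or DMSO, no cells. Fluorescence was recorded with 540 nm excitation and 590 nm emission.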
# [12] = qHTS assay to test for compound auto fluorescence at 460 nm (blue) in HepG2 cell free culture (AID 720685); details: Cell-free culture medium, blue autofluorescence 405/460 nm; series mostly up to 46 µM
# Method in brief: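 Compound (23 nL) or DMSO pinned into cell-free MEM with 10% FBS; blue fluorescence read at 405/460 nm excitation/emission, expressed as auto-fluorescence equivalency to triamterene.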
# [13] = qHTS assay to test for compound auto fluorescence at 535 nm (green) in HepG2 cell free culture (AID 720686); details: Cell-free medium, green autofluorescence 485/535 nm; series mostly up to 46 µM
# [14] = qHTS assay to test for compound auto fluorescence at 460 nm (blue) in HepG2 cells (AID 720687); details: autofluorescence 405/460 nm, 1 h; series mostly up to 46 µM
# Method in brief: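 Blue-channel autofluorescence (Ex/Em 405/460 nm, triamterene-equivalent) was measured after 1 hr compound exposure at 37 C, 5% CO2. Cells were HepG2, plated overnight at 37 C in MEM plus 10% FBS.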
# [15] = qHTS assay for small molecule disruptors of the mitochondrial membrane potential (AID 720635); details: HepG2 mitochondrial membrane potential, Mito-MPS dye ratio; series mostly up to 83.2 µM; also: potency is read from the fitted curve at half-maximal effect
# Method in brief: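 Mitochondrial membrane potential tracked with Mito-MPS dye, red aggregates (ex 540/em 590 nm) against green monomers (ex 490/em 535 nm). Compound treatment 1 hr at 37C, dye 30 min in HepG2.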
# [16] = qHTS assay to test for compound auto fluorescence at 590 nm (red) in HepG2 cells (AID 720674); details: HepG2 autofluorescence, red 540/590 nm, 1 h; series mostly up to 46 µM
# Method in brief: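 We screened compounds on adherent HepG2 cells, incubating them for an hour at 37 C in 5% CO2 before reading emission at 590 nm under 540 nm excitation; values reflect equivalence to Rose Bengal sodium fluorescence.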
# [17] = qHTS assay to test for compound auto fluorescence at 590 nm (red) in HEK293 cells (AID 720679); details: red autofluorescence 540/590 nm; series mostly up to 46 µM
# Method in brief: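 Red autofluorescence, HEK293 cells: 2,000 cells/well; attach 4-5 hr 37C; add 23 nL cpd or DMSO; incubate o/n 37C 5% CO2; read Ex540/Em590; Rose Bengal sodium reference.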
# [18] = qHTS assay to test for compound auto fluorescence at 590 nm (red) in HEK293 cell free culture (AID 720683); details: cell-free medium autofluorescence, Ex540/Em590 red; series mostly up to 46 µM
# Method in brief: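 Red-channel autofluorescence of compounds in culture medium (DMEM, 10% FBS), no cells, measured at 540/590 nm. Rose Bengal sodium is the reference fluorophore for equivalence.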
# [19] = target: Glucocorticoid receptor (Homo sapiens) (UniProt P04150); assay: qHTS assay to identify small molecule agonists of the glucocorticoid receptor (GR) signaling pathway (AID 720691; active = well fitted activation curve with a large enough effect in the signal ratio in the repeat runs, not every such curve was filed as active; the % refers to the signal ratio; also: potency is read from the fitted curve at half-maximal effect); details: GR-bla HeLa, beta-lactamase reporter ratio, 18 h; activation: at 62.4 µM (top of the series)
# Method in brief: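 Beta-lactamase reporter activity, read as fluorescence intensity, was measured in GR-bla HeLa cells exposed to compounds for 18 h at 37 C and then loaded with LiveBLAzer B/G FRET substrate for 2 h at room temperature.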
# [20] = target: Glucocorticoid receptor (Homo sapiens) (UniProt P04150); assay: qHTS assay to identify small molecule antagonists of the glucocorticoid receptor (GR) signaling pathway (AID 720692; active = well fitted inhibition curve with a large enough effect in the signal ratio in the repeat runs, not every such curve was filed as active; the % refers to the signal ratio; also: potency is read from the fitted curve at half-maximal effect); details: GR-bla HeLa, beta-lactamase FRET ratio, dexamethasone-stimulated, 18 h; series mostly up to 58.5 µM
# Method in brief: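 Fluorescence from cleaved LiveBLAzer B/G FRET substrate reports GRE-driven beta-lactamase in HeLa cells; compounds are tested against 5 nM dexamethasone (final) over 18 h at 37 C, substrate incubation 2 h at room temperature.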
# Sequence of Glucocorticoid receptor (Homo sapiens) (P04150 whole entry, looked up): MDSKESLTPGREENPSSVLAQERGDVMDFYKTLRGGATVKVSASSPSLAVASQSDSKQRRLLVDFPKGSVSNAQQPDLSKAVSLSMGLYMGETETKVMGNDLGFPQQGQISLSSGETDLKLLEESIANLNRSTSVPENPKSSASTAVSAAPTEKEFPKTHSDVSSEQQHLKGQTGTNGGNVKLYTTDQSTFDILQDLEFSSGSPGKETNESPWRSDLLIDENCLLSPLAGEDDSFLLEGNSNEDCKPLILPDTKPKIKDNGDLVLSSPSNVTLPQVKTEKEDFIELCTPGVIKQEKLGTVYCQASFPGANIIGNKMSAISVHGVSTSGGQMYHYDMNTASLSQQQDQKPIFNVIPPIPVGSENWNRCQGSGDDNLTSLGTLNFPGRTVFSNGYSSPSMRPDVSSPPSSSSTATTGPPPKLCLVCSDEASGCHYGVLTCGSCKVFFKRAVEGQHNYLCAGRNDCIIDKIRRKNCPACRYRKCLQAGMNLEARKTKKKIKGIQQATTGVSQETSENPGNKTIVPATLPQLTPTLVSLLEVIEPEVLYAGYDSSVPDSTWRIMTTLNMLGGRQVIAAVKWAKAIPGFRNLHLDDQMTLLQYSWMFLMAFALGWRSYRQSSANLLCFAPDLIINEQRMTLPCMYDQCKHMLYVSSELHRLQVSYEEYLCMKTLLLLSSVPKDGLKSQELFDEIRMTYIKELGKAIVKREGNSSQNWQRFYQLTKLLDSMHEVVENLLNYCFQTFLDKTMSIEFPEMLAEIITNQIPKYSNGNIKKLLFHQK
SMILES,Potency [1],Potency [2],Potency [3],Potency [4],Potency [5],Potency [6],Potency [7],Potency [8],Potency [9],Potency [10],Potency [11],outcome [12],Potency [13],outcome [14],Potency [15],Potency [16],Potency [17],Potency [18],Potency [19],Potency [20]
CC1(C)[C@@H]2CC[C@@]1(C)[C@H](OC(=O)CSC#N)C2,inactive,inactive,inactive,inactive,inactive,inactive,inactive,inactive,inactive,inactive,inactive,inactive,inactive,inactive,,,,,,
O=C(O)c1ccc(NC(=O)[C@H](Cc2ccc(O)cc2)NC(=O)c2ccccc2)cc1,inactive,inactive,,inactive,inactive,inactive,inactive,inactive,inactive,inactive,inactive,inactive,inactive,inactive,inactive,inactive,inactive,inactive,,
COc1ccc(/C=C/C(=O)OCCC(C)C)cc1,inactive,,inactive,inactive,inactive,inactive,inactive,inactive,inactive,inactive,inactive,inactive,inactive,inactive,inactive,inactive,inactive,inactive,inactive,
CC(NNC(=O)c1ccccc1)c1ccccc1 (stereo unspecified),inactive,,inactive,inactive,inactive,inactive,inactive,inactive,inactive,inactive,inactive,inactive,inactive,inactive,24.8 µM (active),inactive,inactive,inactive,,
CCCCC(=O)O[C@H]1CC[C@H]2[C@@H]3CCc4cc(O)ccc4[C@H]3CC[C@]12C,inactive,inactive,inactive,,29.8 µM (active),inactive,inactive,inactive,inactive,inactive,inactive,inactive,inactive,inactive,18.8 µM (active),inactive,inactive,inactive,inactive,9.52 µM (active)
CCCOc1ccc2nc(NC(=O)OC)sc2c1,1.5 µM (active),1.88 µM (active),inactive,,inactive,inactive,inactive,inactive,inactive,inactive,inactive,inactive,inactive,inactive,7.5 µM (active),inactive,inactive,inactive,inactive,
COc1ccc(-c2noc(CC(=O)O)c2-c2ccc(OC)cc2)cc1,inactive,inactive,inactive,inactive,inactive,inactive,inactive,inactive,inactive,inactive,inactive,inactive,inactive,inactive,,,inactive,inactive,inactive,inactive
CCCCCCCCCCCCOCCCN,inactive,,inactive,inactive,inactive,inactive,inactive,inactive,inactive,inactive,inactive,inactive,inactive,inactive,inactive,inactive,inactive,inactive,inactive,inactive
CCCCCCCCCCCCCC[n+]1ccc(C)cc1,23.7 µM (active),inactive,,,,inactive,inactive,inactive,inactive,inactive,inactive,inactive,inactive,inactive,13.3 µM (active),inactive,inactive,inactive,inactive,
CC(C(=O)O)c1ccc(N2Cc3ccccc3C2=O)cc1 (stereo unspecified),inactive,0.596 µM (active),inactive,inactive,,inactive,inactive,inactive,inactive,inactive,inactive,inactive,inactive,inactive,,inactive,inactive,inactive,inactive,
CC(C)[C@@H](N)C(=O)O,inactive,inactive,inactive,,inactive,inactive,inactive,inactive,inactive,inactive,inactive,inactive,inactive,inactive,,inactive,inactive,inactive,inactive,
COC(=O)[C@@H](N)CS,inactive,inactive,inactive,,inactive,inactive,inactive,inactive,inactive,inactive,inactive,inactive,inactive,inactive,inactive,inactive,inactive,inactive,inactive,inactive
COc1cc([C@@H]2c3cc4c(cc3C(O[C@@H]3O[C@@H]5COC(c6cccs6)O[C@H]5[C@H](O)[C@H]3O)C3COC(=O)[C@@H]32)OCO4)cc(OC)c1O (stereo partly specified),0.376 µM (active),inactive,,inactive,inactive,inactive,inactive,inactive,inactive,inactive,inactive,inactive,inactive,inactive,,inactive,inactive,inactive,3.38 µM (active),
